Experimental data taken from PubChem BioAssay (Tox21).
Inconclusive results are not listed. Values without a mark were called inactive. Activity calls are given as the source filed them. Calls come from the whole dose curve; as a rule, active = well fitted inhibition curve with a large enough effect in the repeat runs; inconclusive = weak or mixed curves; inactive = no such curve, though single readings can be large or run the other way.

These compounds were tested against Androgen receptor (Homo sapiens) (UniProt P10275) (assay: qHTS assay to identify small molecule antagonists of the androgen receptor (AR) signaling pathway using the MDA cell line in the presence of 0.5 nM R1881 (AID 1259243; note: nearly all actives have a fitted effect of over 50% in size)). Settings: MDA-kb2 MMTV-luciferase, R1881 0.5 nM, 16 h; series mostly up to 42.5 µM.
Excerpt: U.S. Tox21 Program National Center for Advancing Translational Sciences [NCATS] NIH Chemical Genomics Center [NCGC] U.S. Environmental Protection Agency [EPA] National Institutes of Environmental Health Sciences [NIEHS] National Toxicology Program [NTP] U.S. Food and Drug Administration [FDA] Tox21 Assay Overview: Androgen receptor (AR) is an important member of the nuclear receptor family. Its signaling plays a critical role in AR-dependent prostate cancer and other androgen related diseases. Considerable attention has been given in the past decades to develop methods to study and screen for the environmental chemicals that have the potential to interfere with metabolic homeostasis, reproduction, developmental and behavioral functions. Therefore AR binding assay for screening androgen antagonists can be used to identify potential endocrine disruptors. MDA-kb2 cells (from ATCC, deposited by Wilson et al.) were used to screen for AR inhibitors against Tox21 compound libraries. These cells are human breast carcinoma cells that were stably transfected with a luciferase reporter gene under control of the MMTV promoter that contains response elements for both androgen receptor (AR) and glucocorticoid receptor (GR). The current screening for identification of AR inhibitors against Tox21 libraries used lower concentration (0.5 nM) of R1881 as a stimulator.
Tox21 Assay Protocol Summary: MDA-kb2 cells (cells cultured without CO2) were dispensed at 3,000 cells/well in 4 uL of culture medium into white wall/solid-bottom 1536-well plates (Corning Life Sciences, Corning, NY) using a Multidrop Combi (ThermoFisher Scientific, Waltham, MA) dispenser. After the assay plates were incubated at a 37C and 0% CO2 for 5 hr, 23 nL of compounds dissolved in DMSO, positive controls or DMSO only was transferred to the assay plate by a Pintool station (Kalypsys, San Diego, CA). The transfer of compounds was followed by the addition of 1 uL of 0.5 nM (final concentration) agonist (R1881)/culture medium using a Flying Reagent Dispenser (FRD, Aurora Discovery, San Diego, CA). The plates were incubated at 37C and 0% CO2 for 16 hr. For luciferase reporter gene assay, 4 uL of ONE-Glo reagent (Promega Corporation, Madison, WI) was added to each well using the FRD and after 30 min incubation at room temperature luminescence intensity was measured using ViewLux plate reader (PerkinElmer, Shelton, CT).
% is set by controls: 0 for no effect and ±100 for the full control effect.

Chain of Androgen receptor (Homo sapiens) (P10275 whole entry, looked up): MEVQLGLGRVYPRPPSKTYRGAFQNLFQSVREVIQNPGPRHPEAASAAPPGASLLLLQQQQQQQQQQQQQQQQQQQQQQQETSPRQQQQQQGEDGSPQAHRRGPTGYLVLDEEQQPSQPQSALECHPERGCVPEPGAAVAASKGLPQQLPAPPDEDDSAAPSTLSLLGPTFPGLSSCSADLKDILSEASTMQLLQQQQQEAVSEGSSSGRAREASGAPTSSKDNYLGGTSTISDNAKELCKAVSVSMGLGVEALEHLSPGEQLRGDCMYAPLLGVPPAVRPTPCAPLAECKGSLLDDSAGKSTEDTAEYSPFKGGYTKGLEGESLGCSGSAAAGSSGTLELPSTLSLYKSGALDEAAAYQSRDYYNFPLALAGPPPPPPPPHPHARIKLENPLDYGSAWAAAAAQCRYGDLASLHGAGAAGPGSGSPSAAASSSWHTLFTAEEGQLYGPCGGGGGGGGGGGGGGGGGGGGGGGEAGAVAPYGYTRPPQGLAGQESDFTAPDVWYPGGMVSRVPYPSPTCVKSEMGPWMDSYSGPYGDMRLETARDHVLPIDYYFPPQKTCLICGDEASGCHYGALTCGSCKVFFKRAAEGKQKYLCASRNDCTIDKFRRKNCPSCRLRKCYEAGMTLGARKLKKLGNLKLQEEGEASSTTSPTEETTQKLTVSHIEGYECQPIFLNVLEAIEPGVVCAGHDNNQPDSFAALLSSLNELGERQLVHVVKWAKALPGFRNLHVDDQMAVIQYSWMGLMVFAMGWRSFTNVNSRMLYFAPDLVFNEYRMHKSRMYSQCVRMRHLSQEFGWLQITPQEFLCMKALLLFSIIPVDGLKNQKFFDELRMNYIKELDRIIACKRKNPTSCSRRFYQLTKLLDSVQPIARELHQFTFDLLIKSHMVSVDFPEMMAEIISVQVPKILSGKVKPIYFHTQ

For O=C(O)c1ccccc1C(=O)OCc1ccccc1, which outcome is on record?
The outcome was “inactive”.

O=c1[nH]c(=O)c2ccccc2o1 was tested. Which outcome did it give?
Its outcome is “inactive”.

CN[C@@H]1[C@H](O)[C@H](NC)[C@H]2O[C@@]3(O)C(=O)C[C@@H](C)O[C@H]3O[C@@H]2[C@H]1O was tested. Which outcome did it give?
Its outcome is “inactive”.

With COCC(=O)Nc1c(I)c(C(=O)NCC(O)CO)c(I)c(C(=O)N(C)CC(O)CO)c1I (centres undefined) as the compound, how does the outcome read?
The outcome was “inactive”.

With O=C1OC(=O)c2cc(Oc3ccc4c(c3)C(=O)OC4=O)ccc21 as the compound, how does the outcome read?
The outcome was “inactive”.

For O=C(CN1CCN(Cc2ccc3c(c2)OCO3)CC1)N1c2ccccc2Sc2ccccc21, which outcome is on record?
Its outcome is “inactive”.

Nc1ccc(S(=O)(=O)Nc2ccccn2)cc1 was tested. Which outcome did it give?
Its outcome is “inactive”.

Which outcome does the source give for Cn1c(=O)c2c(ncn2CC2OCCO2)n(C)c1=O here?
The outcome was “inactive”.

How did the outcome turn out when CCNC(=O)/C=C/c1cccc(Br)c1 was run?
The outcome was “inactive”.

Which activity, negative = inhibition does the source give for C=CCCCCCCCCCCC here?
Its activity, negative = inhibition is 5.11% [at 8.39 µM].

NCCc1ccn[nH]1 was tested. Which outcome did it give?
Its outcome is “inactive”.

Which outcome does the source give for CCCCCCCCCCCCCC(=O)OC here?
Its outcome is “inactive”.

For CCCCC(CC)CNC(=O)CC(C)OC(=O)CCC(=O)O (centres undefined), which outcome is on record?
The outcome was “inactive”.

CCN(CC)C(=O)C1CN2CCc3cc(OC)c(OC)cc3C2CC1OC(C)=O (centres undefined) was tested. Which outcome did it give?
Its outcome is “inactive”.

CNC(=O)NC was tested. Which outcome did it give?
The outcome was “inactive”.

How did the outcome turn out when Nc1cc(C(=O)O)ccc1Cl was run?
Its outcome is “inactive”.

With COc1ccc(/C=N/NC(=O)c2ccncc2)cc1OC as the compound, how does the outcome read?
The outcome was “inactive”.

How did the outcome turn out when O=CN1CCOCC1 was run?
The outcome was “inactive”.

For CC(C)COC(=O)COc1ccc(Cl)cc1Cl, which outcome is on record?
The outcome was “inactive”.

With CCCCC[Si](OCC)(OCC)OCC as the compound, how does the outcome read?
The outcome was “inactive”.

With OC(CCN1CCCCC1)(c1ccccc1)c1ccccc1 as the compound, how does the outcome read?
Its outcome is “inactive”.

With O=S(=O)(O)SSS(=O)(=O)O as the compound, how does the outcome read?
Its outcome is “inactive”.

Which outcome does the source give for CCCCCCCCCCC here?
The outcome was “inactive”.

With CC(=O)N1CCN(c2ccc(O)cc2)CC1 as the compound, how does the outcome read?
The outcome was “inactive”.

How did the outcome turn out when COC(OC)C(C)c1ccccc1 (centres undefined) was run?
Its outcome is “inactive”.

Which outcome does the source give for Nc1ccnc(=O)[nH]1 here?
Its outcome is “inactive”.

Which outcome does the source give for Cc1ncc([N+](=O)[O-])n1CC(O)CCl (centres undefined) here?
Its outcome is “inactive”.

For CC(=O)OC[C@H]1O[C@@H](OC(C)=O)[C@H](OC(C)=O)[C@@H]1OC(C)=O, which outcome is on record?
Its outcome is “inactive”.

With COc1cccc2sc(N)nc12 as the compound, how does the outcome read?
The outcome was “inactive”.

CCCOCCOCCOCCO was tested. Which outcome did it give?
Its outcome is “inactive”.

CCCCCCCCCCCCCCCCI was tested. Which outcome did it give?
Its outcome is “inactive”.

With C=CCOCC(O)CCl (centres undefined) as the compound, how does the outcome read?
The outcome was “inactive”.

O=C(O)c1ccc(OCCN2CCCCC2)cc1 was tested. Which outcome did it give?
Its outcome is “inactive”.

How did the outcome turn out when CCC(C)(C)C1CCC(=O)CC1 was run?
Its outcome is “inactive”.

For COc1cc([N+](=O)[O-])ccc1N, which outcome is on record?
Its outcome is “inactive”.

For CCCCCCCCCCCCCCCCCCN(C)C, which outcome is on record?
The outcome was “inactive”.

CC(=O)OC(C(=O)c1ccccc1)c1ccccc1 (centres undefined) was tested. Which outcome did it give?
The outcome was “inactive”.

With O=C(O)c1ccccc1C(=O)Nc1ccc(S(=O)(=O)Nc2nccs2)cc1 as the compound, how does the outcome read?
The outcome was “inactive”.

With Cc1nc2n(c(=O)c1CCN1CCC(C(=O)c3ccc(F)cc3)CC1)CCS2 as the compound, how does the outcome read?
Its outcome is “inactive”.
